According to the supplement of paper PMC12494721:
Where a name gives a salt, the structure may show the parent alone.

The molecules below were run on Klebsiella aerogenes DSM 30053 (assay: fold change of Putrescine concentration vs plate DMSO controls (fold change (ratio)); higher = more amine produced, active = hit call of the paper (significant change in both replicates, either direction)). Conditions: incubation time: 27 h, anaerobic, 37 °C;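 for the amine columns active = adjusted P below 0.05 in both replicates with a change the same way and a mean fold change under 0.8 or over 1.25; inactive = the rest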.
Procedure, shortened: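 Anaerobic mGAM cultures of four gut bacterial strains were grown at 37 °C for 27 h in 80 µL wells, starting at OD 0.1 before 1:1 dilution. Compounds were at 20 µM final (sweeteners 50 µM). Whole cultures were extracted with cold acetonitrile/methanol containing 0.1% formic acid and centrifuged. Amines were quantified by LC–triple-quadrupole MS (dynamic MRM) against external calibration curves and drift-corrected within batch. Each value is the fold change versus plate DMSO controls, averaged over 2 biological replicates.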

Fold change of Putrescine concentration, inactive:
Oc1c(Cl)cc(Cl)c2cccnc12 [Chloroxine] (20 µM) 0.981
O=C1NCCN1CCN1CCC(c2cn(-c3ccc(F)cc3)c3ccc(Cl)cc23)CC1 [Sertindole] (20 µM) 0.982
CCSc1ccc2c(c1)N(CCCN1CCN(C)CC1)c1ccccc1S2 [Thiethylperazine maleate] (20 µM) 1.07
Cc1ccsc1/C=C/C1=NCCCN1C [Morantel tartrate] (20 µM) 1
COc1cc(C)nc(-n2nc(C)cc2OC)n1 [Epirizole] (20 µM) 1.02
CCC1(c2ccccc2)NC(=O)N(C)C1=O (stereo not drawn) [Mephenytoin] (20 µM) 1.02
CCCCCCCC/C=C\CCCCCCCCCCCC(=O)O [Erucic acid] (20 µM) 1.01
C#CCN(C)CCCOc1ccc(Cl)cc1Cl [Clorgyline hydrochloride] (20 µM) 0.984
CC1=NN(c2ccccc2)C(=O)C1 [Edaravone] (20 µM) 1.02
CC(=O)N[C@H]1[C@H]([C@H](O)[C@H](O)CO)OC(C(=O)O)=C[C@@H]1NC(=N)N [Zanamivir] (20 µM) 0.962
Cc1ccc(S(=O)(=O)NC(=O)NN2CCCCCC2)cc1 [Tolazamide] (20 µM) 0.974
CN1CCN(C2=Nc3cc(Cl)ccc3Nc3ccccc32)CC1 [Clozapine] (20 µM) 0.989
CCCNC(C)(C)C(=O)Nc1ccccc1C [Quatacaine] (20 µM) 1
